Read-out in experiment [1]: urokinase plasminogen activator (uPA), PLAU (gene 5328)
Nature of the experiment: BSK_KF3CT_uPA: BioMAP Diversity Plus: KF3CT Assay for urokinase plasminogen activator (uPA) Biomarker Activity (AID 2283075). The following applies: primary human keratinocytes with fibroblasts; actives raise or lower the signal. The method in brief:
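ELISA read-out of uPA 24 h after dosing human skin keratinocytes co-cultured with foreskin fibroblasts. Signal change fitted both ways relative to DMSO; sulforhodamine B on parallel cultures marks overt cytotoxicity.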

Read-out in experiment [2]: CD40, CD40 (gene 958)
Nature of the experiment: BSK_LPS_CD40: BioMAP Diversity Plus: LPS Assay for CD40 Biomarker Activity (AID 2283076). The following applies: primary human HUVEC with PBMC; actives raise or lower the signal. The method, boiled down:
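Primary human umbilical vein endothelial cells co-cultured with peripheral blood mononuclear cells, LPS-stimulated, were dosed with chemical and read 24 h later. CD40 levels were measured by ELISA and fitted bidirectionally against DMSO as negative control and baseline.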

Read-out in experiment [3]: E-selectin (Homo sapiens) (UniProt P16581)
Description: BSK_LPS_Eselectin: BioMAP Diversity Plus: LPS Assay for Eselectin Biomarker Activity (AID 2283077). The following applies: primary human HUVEC with PBMC; actives raise or lower the signal. The method in brief: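 Human umbilical vein endothelial cells co-cultured with peripheral blood mononuclear cells under LPS stimulation; E-selectin measured by ELISA 24 h after chemical dosing. Activity fitted bidirectionally against DMSO as negative control and baseline.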

Read-out in experiment [4]: Interleukin-8 (IL8), CXCL8 (gene 3576)
Nature of the experiment: BSK_LPS_IL8: BioMAP Diversity Plus: LPS Assay for Interleukin-8 (IL8) Biomarker Activity (AID 2283078). The following applies: primary human HUVEC with PBMC; actives raise or lower the signal. The method in brief:
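Human umbilical vein endothelial cells co-cultured with PBMC were stimulated with LPS; IL-8 levels were measured by ELISA 24 h after chemical dosing. Activity was fitted bidirectionally against DMSO as negative control and baseline.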

The nature of experiment [5]: BSK_LPS_SRB: Viability Assessment in the BioMAP Diversity Plus: LPS Assay (AID 2283079).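 Note: total protein by sulforhodamine B absorbance as a cytotoxicity measure; measured one day after compound addition.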 The following applies: primary human HUVEC with PBMC. The method in brief:
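Human umbilical vein endothelial cells co-cultured with PBMC (LPS system) were dosed for 24 h. Total protein was stained with 0.1% sulforhodamine B after 10% TCA fixation, read at 560 nm, and fitted bidirectionally against DMSO baseline.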

Read-out in experiment [6]: Interleukin-1 alpha (IL1a), IL1A (gene 3552)
Description: BSK_LPS_IL1a: BioMAP Diversity Plus: LPS Assay for Interleukin-1 alpha (IL1a) Biomarker Activity (AID 2283080). The following applies: primary human HUVEC with PBMC; actives raise or lower the signal. The method, boiled down:
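Human umbilical vein endothelial cells co-cultured with peripheral blood mononuclear cells were LPS-stimulated and exposed to test chemicals for 24 h. IL-1 alpha was quantified by ELISA, with bidirectional curve fitting against DMSO as the negative control and baseline.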

Read-out in experiment [7]: Monocyte Chemoattractant Protein-1 (MCP1), CCL2 (gene 6347)
Description: BSK_LPS_MCP1: BioMAP Diversity Plus: LPS Assay for Monocyte Chemoattractant Protein-1 (MCP1) Biomarker Activity (AID 2283081).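 For AC50: co-culture stimulated with LPS; secreted MCP-1 protein quantified by ELISA in culture supernatant.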 Particulars: primary human HUVEC with PBMC; actives raise or lower the signal. The method in brief:
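HUVEC plus PBMC co-culture (human primary cells, LPS system) exposed to test chemical for 24 h; MCP-1 measured by ELISA. Bidirectional curve fitting against DMSO baseline; parallel SRB total-protein staining flags overt cytotoxicity.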

Experiment [8] can be described thus: BSK_LPS_PGE2: BioMAP Diversity Plus: LPS Assay for Prostaglandin E2 (PGE2) Biomarker Activity (AID 2283082). The following applies: primary human HUVEC with PBMC; actives raise or lower the signal. The method, boiled down: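 Primary human endothelial cells and blood mononuclear cells, co-cultured with LPS, receive test chemical; PGE2 ELISA follows at 24 h, with SRB-stained parallel cultures flagging cytotoxicity.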

Read-out in experiment [9]: Macrophage colony-stimulating factor (MCSF), CSF1 (gene 1435)
Nature of the experiment: BSK_LPS_MCSF: BioMAP Diversity Plus: LPS Assay for Macrophage colony-stimulating factor (MCSF) Biomarker Activity (AID 2283083). The following applies: primary human HUVEC with PBMC; actives raise or lower the signal. The method, boiled down: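 Human umbilical vein endothelial cells co-cultured with peripheral blood mononuclear cells were exposed to compound for 24 h. M-CSF levels were measured by ELISA, and bidirectional curve fitting used DMSO as the negative control and baseline.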

Read-out in experiment [10]: Tissue Factor, F3 (gene 2152)
Description: BSK_LPS_TissueFactor: BioMAP Diversity Plus: LPS Assay for Tissue Factor Biomarker Activity (AID 2283084). The following applies: primary human HUVEC with PBMC; actives raise or lower the signal. The method in brief:
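Human umbilical vein endothelial cells co-cultured with peripheral blood mononuclear cells were dosed and stimulated with LPS. Cell-surface CD142 was quantified by ELISA at 24 h. Activity was fitted bidirectionally against DMSO baseline.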

Read-out in experiment [11]: Tumor necrosis factor (Homo sapiens) (UniProt P01375)
Description: BSK_LPS_TNFa: BioMAP Diversity Plus: LPS Assay for Tumour Necrosis Factor alpha (TNFa) Biomarker Activity (AID 2283085).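 For AC50: TNFa protein level quantified by ELISA in the co-culture.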 Particulars: primary human HUVEC with PBMC; actives raise or lower the signal. The method in brief: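 ELISA-based TNFa endpoint in a human endothelial–PBMC co-culture sampled 24 h post-exposure. Curves were fitted in both directions using DMSO as baseline of activity.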

Read-out in experiment [12]: Vascular cell adhesion molecule 1 (VCAM1), VCAM1 (gene 7412)
Nature of the experiment: BSK_LPS_VCAM1: BioMAP Diversity Plus: LPS Assay for Vascular cell adhesion molecule 1 (VCAM1) Biomarker Activity (AID 2283086). The following applies: primary human HUVEC with PBMC; actives raise or lower the signal. The method in brief:
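Measured by ELISA: VCAM-1 in LPS-activated HUVEC/PBMC co-cultures 24 h after treatment. Values reflect bidirectional fitting with DMSO as baseline.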

Read-out in another experiment: CD38, CD38 (gene 952)
Nature of the experiment: BSK_SAg_CD38: BioMAP Diversity Plus: SAg Assay for CD38 Biomarker Activity (AID 2283087). The following applies: primary human HUVEC with PBMC; actives raise or lower the signal. The method in brief: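 Measures CD38 on a human endothelial/PBMC co-culture driven by SEB and TSST-1, 24 h after compound exposure, using ELISA with fluorescence detection; DMSO defines baseline for bidirectional curve fitting.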

Read-out in experiment [13]: CD40, CD40 (gene 958)
Nature of the experiment: BSK_SAg_CD40: BioMAP Diversity Plus: SAg Assay for CD40 Biomarker Activity (AID 2283088). Particulars: primary human HUVEC with PBMC; actives raise or lower the signal. The method in brief:
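Human umbilical vein endothelial cells co-cultured with PBMC; CD40 levels measured by ELISA with fluorescence read-out 24 h after chemical dosing. Gain or loss of signal fitted bidirectionally against DMSO baseline.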

Read-out in experiment [14]: Monocyte Chemoattractant Protein-1 (MCP1), CCL2 (gene 6347)
Nature of the experiment: BSK_SAg_MCP1: BioMAP Diversity Plus: SAg Assay for Monocyte Chemoattractant Protein-1 (MCP1) Biomarker Activity (AID 2283090). Particulars: primary human HUVEC with PBMC; actives raise or lower the signal. The method in brief:
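Values derive from bidirectional fitting of ELISA-measured MCP1 against DMSO controls. Readings were taken 24 h after dosing human vascular endothelial cells co-cultured with peripheral blood mononuclear cells under superantigen stimulation.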

Read-out in experiment [15]: E-selectin (Homo sapiens) (UniProt P16581)
Nature of the experiment: BSK_SAg_Eselectin: BioMAP Diversity Plus: SAg Assay for Eselectin Biomarker Activity (AID 2283091). The following applies: primary human HUVEC with PBMC; actives raise or lower the signal. The method, boiled down: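 HUVEC co-cultured with PBMC, compound dosed then read at 24 h; E-selectin measured by ELISA. Activity fitted bidirectionally against DMSO as negative control and baseline.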

Read-out in experiment [16]: Monokine induced gamma interferon (MIG), CXCL9 (gene 4283)
Nature of the experiment: BSK_SAg_MIG: BioMAP Diversity Plus: SAg Assay for Monokine induced gamma interferon (MIG) Biomarker Activity (AID 2283092). Particulars: primary human HUVEC with PBMC; actives raise or lower the signal. The method in brief:
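HUVEC plus human PBMC co-culture, chemicals dosed and MIG (CXCL9) quantified by ELISA at 24 h. Bidirectional curve fitting against DMSO as negative control and baseline, so both gain and loss of signal count as activity.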

Experiment [17] is described as follows: BSK_SAg_PBMCCytotoxicity: PBMC Cytotoxicity Assessment in the BioMAP Diversity Plus: SAg Assay (AID 2283093).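 For AC50: PBMC superantigen activated with SEB plus TSST-1 one hour after compound addition.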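 Note: PBMC viability measured as Alamar Blue reduction fluorescence at 546/580 nm; fitted both ways against DMSO so a hit may be loss or gain of signal.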 The following applies: primary human HUVEC with PBMC. The method in brief:
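Alamar Blue reduction (6 h, ex/em 546/580 nm) read after 90 h culture of PBMC pre-dosed 1 h then stimulated with SEB plus TSST-1, 20 ng/mL each. Gain or loss of signal fitted relative to DMSO.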

Read-out in experiment [18]: Interleukin-8 (IL8), CXCL8 (gene 3576)
Nature of the experiment: BSK_SAg_IL8: BioMAP Diversity Plus: SAg Assay for Interleukin-8 (IL8) Biomarker Activity (AID 2283094). The following applies: primary human HUVEC with PBMC; actives raise or lower the signal. The method, boiled down:
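Primary human endothelial cells with PBMC, exposed 24 h; IL-8 determined by ELISA, analysed bidirectionally relative to DMSO.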

Experiment [19] in a line: BSK_SAg_Proliferation: Cell Proliferation Assessment in the BioMAP Diversity Plus: SAg Assay (AID 2283095).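 Note: relative cell number as total protein by SRB absorbance in sub-confluent culture.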 Particulars: primary human HUVEC with PBMC. The method in brief: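 A human primary co-culture of umbilical vein endothelium and blood mononuclear cells receives compound; relative cell number is quantified at 96 h by SRB staining and 560 nm absorbance, with DMSO-referenced bidirectional curve fitting.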

Calls of active or inactive are those of the source. Rule for the calls: active = hit-call score of the fitted dose curve at least 0.9, where 1 is the maximum; inactive = score below 0.9.

The term AC50 denotes the concentration giving half of the maximal activity seen.

Chain of Tumor necrosis factor (Homo sapiens) (P01375 whole entry, looked up): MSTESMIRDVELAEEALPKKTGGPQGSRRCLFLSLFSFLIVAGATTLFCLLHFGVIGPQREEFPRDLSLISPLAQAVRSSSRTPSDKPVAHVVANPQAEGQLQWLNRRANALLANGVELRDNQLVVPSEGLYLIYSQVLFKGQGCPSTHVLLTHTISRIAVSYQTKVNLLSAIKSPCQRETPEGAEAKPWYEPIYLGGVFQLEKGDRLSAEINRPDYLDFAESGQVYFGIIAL
Chain of E-selectin (Homo sapiens) (P16581 whole entry, looked up): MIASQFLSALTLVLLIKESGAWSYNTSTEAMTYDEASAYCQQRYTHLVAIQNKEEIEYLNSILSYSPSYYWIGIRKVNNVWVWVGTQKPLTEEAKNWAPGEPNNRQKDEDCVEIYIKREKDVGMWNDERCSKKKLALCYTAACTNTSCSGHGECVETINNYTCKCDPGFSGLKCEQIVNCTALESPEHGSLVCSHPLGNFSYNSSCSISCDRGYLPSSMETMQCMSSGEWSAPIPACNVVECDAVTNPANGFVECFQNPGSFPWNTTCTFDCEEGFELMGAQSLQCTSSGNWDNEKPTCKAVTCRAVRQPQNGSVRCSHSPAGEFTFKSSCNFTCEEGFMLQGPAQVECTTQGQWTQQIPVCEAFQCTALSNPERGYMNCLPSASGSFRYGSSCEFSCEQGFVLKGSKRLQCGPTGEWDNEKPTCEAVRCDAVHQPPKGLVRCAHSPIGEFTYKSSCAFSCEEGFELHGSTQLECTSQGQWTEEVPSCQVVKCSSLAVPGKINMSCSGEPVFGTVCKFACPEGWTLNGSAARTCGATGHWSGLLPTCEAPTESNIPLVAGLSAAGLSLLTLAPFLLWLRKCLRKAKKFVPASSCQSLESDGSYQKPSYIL

As for `O=Nc1ccc(O)cc1`, the outcome in experiment [1] was “inactive”; with CD40, CD40 (gene 958) [2] it was “inactive”; in experiment [3], “inactive”; in experiment [4], “inactive”; in experiment [5], “inactive”; in [6] it was “inactive”. The result in experiment [7], in [8], in [9], in experiment [10], in experiment [11] and in experiment [12] was inactive. In addition, the outcome was “inactive” with CD38, CD38 (gene 952); “inactive” in the experiment with CD40, CD40 (gene 958) [13]; “inactive” in [14]; “inactive” in [15]; “inactive” in [16]; “inactive” in experiment [17]. Further, the result in experiment [18] and in [19] was inactive.
In the case of `CCCCCCCCc1ccc(Nc2ccc(CCCCCCCC)cc2)cc1`, the outcome in experiment [1] was “inactive”; in the experiment with CD40, CD40 (gene 958) [2], “inactive”; in experiment [3], “inactive”; in experiment [4] it was “inactive”; in experiment [5], “inactive”; in experiment [6] it was “inactive”. Further, the outcome in experiment [7], in experiment [8], in experiment [9], in [10], in experiment [11] and in [12] was inactive. Besides, the outcome was “inactive” with CD38, CD38 (gene 952); “inactive” with CD40, CD40 (gene 958) [13]; “inactive” in experiment [14]; “inactive” in experiment [16]; “inactive” in [17]; “inactive” in [18]. Moreover, the result in [19] was inactive. In addition, the AC50 in experiment [15] was 0.0731 µM (active).
Regarding `c1ccc(-c2ccccn2)nc1`, the outcome in experiment [1] was “inactive”; with CD40, CD40 (gene 958) [2], “inactive”; in experiment [3] it was “inactive”; in experiment [4] it was “inactive”; in [5] it was “inactive”; in experiment [6], “inactive”. Moreover, the outcome in [7], in experiment [8], in experiment [9], in experiment [10], in experiment [11] and in experiment [12] was inactive. The outcome with CD38, CD38 (gene 952) is “inactive”; with CD40, CD40 (gene 958) [13] it was “inactive”; in experiment [14], “inactive”; in experiment [15] it was “inactive”; in experiment [16], “inactive”; in experiment [17], “inactive”. The outcome in experiment [18] and in experiment [19] was inactive.
As to `CCCCCCCCCCCCCCCC[N+](C)(C)CC`, the AC50 in experiment [1] is 7.22 µM (active); with CD40, CD40 (gene 958) [2], 3.07 µM (active); in experiment [3], 5.7 µM (active); in experiment [4], 8.09 µM (active); in experiment [5], 1.62 µM (active); in experiment [6], 1.42 µM (active). Further, the AC50 is 2.58 µM (active) in [7]; 2.18 µM (active) in experiment [9]; 2.36 µM (active) in experiment [10]; 4.58 µM (active) in experiment [11]; 3.79 µM (active) in experiment [12]; 9.51 µM (active) with CD38, CD38 (gene 952). The AC50 with CD40, CD40 (gene 958) [13] is 10.2 µM (active); in experiment [14], 2.24 µM (active); in experiment [15], 2.77 µM (active); in experiment [16], 3.51 µM (active); in [17], 1.94 µM (active); in experiment [18], 9.75 µM (active). The AC50 in [19] was 0.314 µM (active). Also, the outcome in experiment [8] was inactive.

For the origin of these results see PubChem BioAssay (EPA / NIEHS).
